Unmarked numbers belong to inactive results. Activity calls are given as the source filed them.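 Rule for the calls: active = inhibition above the hit cutoff set in the earlier primary screen (cut at about 27% in these data); inactive = the rest.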
Each compound was assayed against Protein phosphatase methylesterase 1 (Homo sapiens) (UniProt Q9Y570) (assay: human PME-1 methylesterase inhibition confirmation – biochemical, fluorescence polarization, FP-Rh probe, triplicate (AID 2171;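 note: 0% = enzyme with DMSO and 100% = wells lacking PME-1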)). Settings: recombinant PME-1, FP-Rh probe fluorescence polarization; at 5.9 µM; hits give high values.
Chain of Protein phosphatase methylesterase 1 (Homo sapiens) (Q9Y570 whole entry, looked up): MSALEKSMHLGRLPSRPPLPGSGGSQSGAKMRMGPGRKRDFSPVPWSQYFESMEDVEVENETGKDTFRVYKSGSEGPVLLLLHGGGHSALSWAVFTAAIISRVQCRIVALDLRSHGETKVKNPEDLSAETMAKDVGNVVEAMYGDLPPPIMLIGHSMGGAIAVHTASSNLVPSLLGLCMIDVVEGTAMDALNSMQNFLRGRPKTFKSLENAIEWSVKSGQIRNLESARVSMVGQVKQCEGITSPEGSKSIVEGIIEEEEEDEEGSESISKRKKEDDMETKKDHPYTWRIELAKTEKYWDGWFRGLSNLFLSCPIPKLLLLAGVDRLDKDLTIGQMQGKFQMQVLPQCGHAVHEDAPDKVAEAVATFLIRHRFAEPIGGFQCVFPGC

Compound | inhibition
O=C(CNc1cccc2ccccc12)N/N=C/C(Br)=C/c1ccccc1 | -1.47%
Cc1ccc(-c2c(C(=O)N/N=C/c3c[nH]c4ccccc34)nnn2-c2nonc2N)cc1 | 21.9%
CN(C)S(=O)(=O)c1ccc(-c2csc(N/N=C/c3ccc(O)cc3)n2)cc1 | 25%
CCOC(=O)Cc1csc(NC(=O)c2sc3nc4c(C)cc(C)cc4cc3c2N)n1 | 23.4%
Fc1ccc2nc(Nc3nc4cc5c(cc4s3)OCO5)sc2c1 | 2.53%
C/C(=N\Nc1ccc(C(=O)O)cc1)c1ccc2c(c1)Nc1ccccc1S2 | 30.5% (active)
O=C(N/N=C/c1ccc(O)c(O)c1)c1ccc(CSc2cccc3cccnc23)cc1 | -3.59%
O=c1[nH]n2c(=O)c3c([nH]c2c1N=Nc1cccc(Cl)c1)CCCC3 | 61.8% (active)
CC(C)c1ccc2c(c1)C1(NN=C(c3ccccc3)S1)C(=O)N2 (stereo not given) | 33.9% (active)
CCc1cc(/C(Cc2ccc3ccccc3n2)=N\O)c(O)cc1O | 30.8% (active)
CS(=O)(=O)N1N=C(c2ccccc2)CC1c1ccc2c(c1)OCO2 (stereo not given) | -54.8%
Cc1[nH]c2ccccc2c1N=Nc1ccccc1C(=O)O | 20.8%
CCN(c1ccccc1)S(=O)(=O)c1ccc(OC)c(NC(=O)CNCCc2ccccc2)c1 | 19.9%
Cc1cccc2c(N=Nc3ccc(S(=O)(=O)Nc4cccc(Cl)c4)cc3[N+](=O)[O-])c(O)[nH]c12 | -12.3%
CCNc1ccc2noc3c2c1C(=O)c1ccccc1-3 | 87.6% (active)
Cc1cc(C(=O)CC#N)c(C)n1-c1ccc(OC(F)F)cc1 | 45.9% (active)
Cc1ccc2[nH]c3c(N4CCc5ccccc5C4)ncnc3c2c1 | 30.5% (active)
CC#CCN1c2ccccc2[C@]23C[C@@H](C(=O)OC)N(C(=O)c4cc(C)oc4C)C2=NC(C(=O)OC)=C(C(=O)OC)[C@H]13 | 29.6% (active)
CCOC(=O)c1ccc(Nc2nc(N)c3cc(OC)c(OC)cc3n2)cc1 | 27.9% (active)
O=C(c1sc2ccccc2c1Cl)N1CCN(c2ncccn2)CC1 | 24.4%

Compound | inhibition
O=C(COC(=O)/C=C/c1cccs1)Nc1nc(-c2cccc(Br)c2)cs1 | 14.9%
Cc1c(C(=O)N/N=C/c2ccc(O)c(Br)c2)sc(N)c1C#N | 49.7% (active)
CC(C)=NNc1nc2sc3c(c2c(=O)[nH]1)CC(C)(C)OC3 | 14.6%
CCn1cc(C(=O)NCCCN2CCCC(C)C2)c(=O)c2cc(S(=O)(=O)N(C)C3CCCCC3)ccc21 (stereo not given) | 45.2% (active)
CSc1nsc(/C=C/Nc2ccc(O)cc2C)c1C#N | -1.46%
CCOc1cccc(CNc2ccc(O)cc2)c1OCc1ccccc1Cl | 6.79%
COCCN=c1scc(-c2cc(OC)c(OC)c(OC)c2)n1/N=C/c1c(C)[nH]c2ccccc12 | 18.7%
Cc1ccc(C)c(-n2c3nc(=O)[nH]c(=O)c-3cc3cc([N+](=O)[O-])ccc32)c1 | 24.5%
CCC1Sc2ccc(S(=O)(=O)CCC(=O)Nc3ccc(OC(F)(F)F)cc3)cc2NC1=O (stereo not given) | 17.3%
O=C(O)c1ccc(N/N=C/c2cn(Cc3ccccc3F)c3ccccc23)cc1 | 93.4% (active)
CC1=Nc2ccccc2/C1=C\c1sc(Nc2ccc(C)cc2)nc1O | 42.2% (active)
O=[N+]([O-])c1ccc(N/N=C/c2ccccc2O)cc1 | 10.8%
Cc1cc(N)ccc1N1CCCC1 | 7.13%
O=c1[nH][nH]c2cc(=O)n(-c3cccc(C(F)(F)F)c3)nc12 | 28.5% (active)
COC(=O)N1C(=O)[C@](c2ccc(OC)cc2)(C(C)C)N1C(=O)OC | 48.2% (active)
COc1ccc(CCn2c(N)c(C#N)c3nc4ccccc4nc32)cc1OC | 25.9%
COc1ccc2ccccc2c1C(O)c1nccn1C (stereo not given) | 23.1%
CCN(CC(=O)Nc1c(F)cccc1F)C(=O)CCc1ccc(OC)cc1 | 6.49%
O=C(Nc1ccc(N2CCOCC2)cc1)Nc1ccc(Cl)c(Cl)c1 | 21.4%
COc1ccc(C2Nc3cccc4cccc(c34)N2)cc1Br | 15.1%
